The text below walks through data of PubChem BioAssay.

SMILES strings stand for the structures. Results filed as inconclusive are left out. For part of these data: Results with a measured potency or affinity are listed apart. Active and inactive are the calls of the source. Cut-off read from the data, not from the text of the source: active = fluorescence slope change above about 50%; inconclusive = mostly about 31% to 49%; inactive = weaker than that.

One experiment deals with ATP-dependent translocase ABCB1 (Homo sapiens) (UniProt P08183). Kind of experiment: MDR1 (ABCB1) efflux transporter inhibition, cell-based (AID 377). The following applies: MDR1-expressing cells, fluorescent substrate accumulation slope; stronger effect = higher value; concentration not given here.
Chain of ATP-dependent translocase ABCB1 (Homo sapiens) (P08183 whole entry, looked up): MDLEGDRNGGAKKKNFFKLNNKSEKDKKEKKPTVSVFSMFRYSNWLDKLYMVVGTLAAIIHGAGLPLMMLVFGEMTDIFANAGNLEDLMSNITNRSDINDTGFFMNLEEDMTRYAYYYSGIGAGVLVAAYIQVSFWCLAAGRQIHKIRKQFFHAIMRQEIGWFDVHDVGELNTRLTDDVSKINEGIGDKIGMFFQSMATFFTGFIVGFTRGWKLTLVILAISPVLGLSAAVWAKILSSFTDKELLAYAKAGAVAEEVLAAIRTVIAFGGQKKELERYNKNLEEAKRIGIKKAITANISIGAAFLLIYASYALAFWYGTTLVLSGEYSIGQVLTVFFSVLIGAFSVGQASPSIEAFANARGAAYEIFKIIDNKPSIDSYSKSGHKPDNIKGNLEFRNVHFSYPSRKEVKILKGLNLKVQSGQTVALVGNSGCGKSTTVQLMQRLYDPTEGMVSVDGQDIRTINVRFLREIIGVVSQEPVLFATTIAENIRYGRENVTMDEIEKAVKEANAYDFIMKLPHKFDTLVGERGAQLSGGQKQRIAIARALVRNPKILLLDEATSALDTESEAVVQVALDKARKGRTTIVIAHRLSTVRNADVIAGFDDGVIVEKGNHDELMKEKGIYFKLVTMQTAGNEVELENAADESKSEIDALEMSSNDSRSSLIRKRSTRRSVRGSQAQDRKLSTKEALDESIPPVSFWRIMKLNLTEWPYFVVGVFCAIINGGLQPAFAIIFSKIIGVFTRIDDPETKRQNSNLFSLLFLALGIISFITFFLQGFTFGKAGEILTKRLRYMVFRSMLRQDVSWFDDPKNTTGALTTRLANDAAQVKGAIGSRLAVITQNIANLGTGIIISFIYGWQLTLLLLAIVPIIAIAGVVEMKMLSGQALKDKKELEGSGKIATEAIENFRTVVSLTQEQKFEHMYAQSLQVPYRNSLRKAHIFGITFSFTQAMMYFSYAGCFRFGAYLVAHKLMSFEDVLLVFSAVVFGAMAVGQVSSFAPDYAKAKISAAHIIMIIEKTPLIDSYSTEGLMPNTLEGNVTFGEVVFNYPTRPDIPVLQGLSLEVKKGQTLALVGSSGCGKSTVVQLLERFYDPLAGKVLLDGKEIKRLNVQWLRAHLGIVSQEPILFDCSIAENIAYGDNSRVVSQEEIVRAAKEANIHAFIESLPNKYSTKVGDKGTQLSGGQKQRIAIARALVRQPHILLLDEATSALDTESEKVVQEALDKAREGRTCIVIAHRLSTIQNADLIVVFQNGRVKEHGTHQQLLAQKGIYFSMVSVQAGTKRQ
For the compound `CC(C)NCC(O)COc1cccc2[nH]ccc12` (stereo not given), the fluorescence slope change is 68.5% (active).

In the case of `CCn1cc(C(=O)O)c(=O)c2ccc(C)nc21`, the fluorescence slope change is 59.8% (active).

On to `Cc1cc(NS(=O)(=O)c2ccc(N)cc2)no1`, for which the fluorescence slope change is 62% (active).

In the case of `O=C1CN(/N=C/c2ccc([N+](=O)[O-])o2)C(=O)N1`, the fluorescence slope change is 98.9% (active).

Turning to `COC(=O)C1=C(C)NC(C)=C(C(=O)OCCN(C)Cc2ccccc2)C1c1cccc([N+](=O)[O-])c1` (stereo not given), the fluorescence slope change is 15.7% (inactive).

On to `O=C(CCCN1CCC(O)(c2ccc(Cl)cc2)CC1)c1ccc(F)cc1`, for which the fluorescence slope change is 23.3% (inactive).

Take `COc1c2occc2cc2ccc(=O)oc12`: the fluorescence slope change was 78.2% (active).

On to `CN/C(=C\[N+](=O)[O-])NCCSCc1ccc(CN(C)C)o1`, for which the fluorescence slope change is 105% (active).

`CN1C(=O)CC[C@H]1c1cccnc1`: the fluorescence slope change is 94.5% (active).

Consider `CC(C(=O)O)c1cccc(C(=O)c2ccccc2)c1` (stereo not given), for which the fluorescence slope change is 70.4% (active).

Test system in a further experiment: not listed separately
Kind of experiment: polyglutamine-triggered caspase-3 activation inhibitors, cell-based (AID 1583). The conditions noted are these: polyglutamine-induced caspase-3 activation, cell assay; stronger effect = higher value;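 tested at 10 µM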.
For orientation: inhibition means the change of the read-out against control, counted positive when it falls. Regarding `N=c1nc(N2CCCCC2)cc(N)n1O`, the inhibition amounted to 20.6%.

As for `CC(C)NCC(O)COc1cccc2[nH]ccc12` (stereo not given), the inhibition is -39.9%.

`CCn1cc(C(=O)O)c(=O)c2ccc(C)nc21`: the inhibition was 1.35%.

For the compound `CN(C)C(=O)C(CCN1CCC(O)(c2ccc(Cl)cc2)CC1)(c1ccccc1)c1ccccc1`, the inhibition was found to be 18.5%.

Turning to `Cc1cc(NS(=O)(=O)c2ccc(N)cc2)no1`, the inhibition turned out to be 23.4%.

With `CCCC(CCC)C(=O)O`, the inhibition was determined as 28.5%.

For `O=C1CN(/N=C/c2ccc([N+](=O)[O-])o2)C(=O)N1`, the inhibition was found to be 27%.

Take `COc1cc(Cc2cnc(N)nc2N)cc(OC)c1OC`: the inhibition was -19.7%.

With `COC(=O)C1=C(C)NC(C)=C(C(=O)OCCN(C)Cc2ccccc2)C1c1cccc([N+](=O)[O-])c1` (stereo not given), the inhibition stood at 5.3%.

Turning to `O=C(CCCN1CCC(O)(c2ccc(Cl)cc2)CC1)c1ccc(F)cc1`, the inhibition is -12.1%.

Take `CC12CCC(CC1)C(C)(C)O2`: the inhibition turned out to be 20.8%.

`CC(C)(C)NCC(O)c1ccc(O)c(CO)c1` (stereo not given): the inhibition is -4.84%.

Take `COc1ccc2cc([C@H](C)C(=O)O)ccc2c1`: the inhibition was -27.8%.

For the compound `COc1c2occc2cc2ccc(=O)oc12`, the inhibition was found to be 18.6%.

In the case of `CN/C(=C\[N+](=O)[O-])NCCSCc1ccc(CN(C)C)o1`, the inhibition amounted to 6.1%.

In the case of `CNCCCN1c2ccccc2CCc2ccccc21`, the inhibition is -34.3%.

For `CN1C(=O)CC[C@H]1c1cccnc1`, the inhibition amounted to 25.7%.

With `CCCC(=O)Nc1ccc(OCC(O)CNC(C)C)c(C(C)=O)c1` (stereo not given), the inhibition is -2.9%.

In the case of `CC(C)OC(=O)C(C)(C)Oc1ccc(C(=O)c2ccc(Cl)cc2)cc1`, the inhibition is -9.13%.

Regarding `CC(C(=O)O)c1cccc(C(=O)c2ccccc2)c1` (stereo not given), the inhibition was -50.9%.

In the case of `CN1CCN(C2=Nc3cc(Cl)ccc3Nc3ccccc32)CC1`, the inhibition was -23.8%.

Consider `COC(=O)C1=C(C)NC(C)=C(C(=O)OC)C1c1ccccc1[N+](=O)[O-]`, for which the inhibition worked out at 28.5%.

Test system in a further experiment: not listed separately
As to the kind of experiment: suppressors of polyQ aggregation in yeast, 75Q-TubU reporter (AID 1593). The following applies: Yeast 75Q polyglutamine aggregation reporter.
The compound `N=c1nc(N2CCCCC2)cc(N)n1O` gave a score of 1.58.

On to `CC(C)NCC(O)COc1cccc2[nH]ccc12` (stereo not given), for which the score was 1.28.

Take `CCn1cc(C(=O)O)c(=O)c2ccc(C)nc21`: the score was determined as 0.74.

As to `CN(C)C(=O)C(CCN1CCC(O)(c2ccc(Cl)cc2)CC1)(c1ccccc1)c1ccccc1`, the score stood at 1.94.

`Cc1cc(NS(=O)(=O)c2ccc(N)cc2)no1` came in with a score of 1.35.

Take `CCCC(CCC)C(=O)O`: the score amounted to 1.39.

Turning to `O=C1CN(/N=C/c2ccc([N+](=O)[O-])o2)C(=O)N1`, the score stood at 0.72.

Consider `COc1cc(Cc2cnc(N)nc2N)cc(OC)c1OC`, for which the score is 1.11.

`COC(=O)C1=C(C)NC(C)=C(C(=O)OCCN(C)Cc2ccccc2)C1c1cccc([N+](=O)[O-])c1` (stereo not given) had a score of 1.16.

`O=C(CCCN1CCC(O)(c2ccc(Cl)cc2)CC1)c1ccc(F)cc1` came in with a score of 1.43.

`CC12CCC(CC1)C(C)(C)O2` returned a score of 1.26.

Compound `CC(C)(C)NCC(O)c1ccc(O)c(CO)c1` (stereo not given) returned a score of 1.14.

In turn, `COc1ccc2cc([C@H](C)C(=O)O)ccc2c1` had a score of 0.32.

In the case of `COc1c2occc2cc2ccc(=O)oc12`, the score is 0.85.

Consider `CN/C(=C\[N+](=O)[O-])NCCSCc1ccc(CN(C)C)o1`, for which the score was found to be 1.61.

In the case of `CNCCCN1c2ccccc2CCc2ccccc21`, the score stood at 1.37.

For `CN1C(=O)CC[C@H]1c1cccnc1`, the score amounted to 1.01.

For the compound `CCCC(=O)Nc1ccc(OCC(O)CNC(C)C)c(C(C)=O)c1` (stereo not given), the score came out at 1.34.

On to `CC(C)OC(=O)C(C)(C)Oc1ccc(C(=O)c2ccc(Cl)cc2)cc1`, for which the score is -2.53.

Turning to `CC(C(=O)O)c1cccc(C(=O)c2ccccc2)c1` (stereo not given), the score was 1.03.

`CN1CCN(C2=Nc3cc(Cl)ccc3Nc3ccccc32)CC1` had a score of 1.19.

With `COC(=O)C1=C(C)NC(C)=C(C(=O)OC)C1c1ccccc1[N+](=O)[O-]`, the score came to 0.82.

Test system in a further experiment: not listed separately
Kind of experiment: rescue of polyQ-huntingtin neuronal dysfunction in worms, whole organism, C. elegans mechanosensory neurons, N-terminal huntingtin (AID 1599). The following applies: touch response, stronger effect = higher value.
As for `N=c1nc(N2CCCCC2)cc(N)n1O`, the rescue above control came to 3.83.

In turn, `CC(C)NCC(O)COc1cccc2[nH]ccc12` (stereo not given) yielded a rescue above control of 3.36.

Regarding `CCn1cc(C(=O)O)c(=O)c2ccc(C)nc21`, the rescue above control is -12.9.

Regarding `CN(C)C(=O)C(CCN1CCC(O)(c2ccc(Cl)cc2)CC1)(c1ccccc1)c1ccccc1`, the rescue above control worked out at 1.56.

In the case of `Cc1cc(NS(=O)(=O)c2ccc(N)cc2)no1`, the rescue above control was -4.83.

`CCCC(CCC)C(=O)O` came in with a rescue above control of 2.58.

`O=C1CN(/N=C/c2ccc([N+](=O)[O-])o2)C(=O)N1` came in with a rescue above control of 4.47.

`COc1cc(Cc2cnc(N)nc2N)cc(OC)c1OC`: the rescue above control was determined as 11.6.

Regarding `COC(=O)C1=C(C)NC(C)=C(C(=O)OCCN(C)Cc2ccccc2)C1c1cccc([N+](=O)[O-])c1` (stereo not given), the rescue above control was 19.4.

With `O=C(CCCN1CCC(O)(c2ccc(Cl)cc2)CC1)c1ccc(F)cc1`, the rescue above control worked out at 27.6.

Compound `CC12CCC(CC1)C(C)(C)O2` showed a rescue above control of 2.25.

Compound `CC(C)(C)NCC(O)c1ccc(O)c(CO)c1` (stereo not given) came in with a rescue above control of 0.08.

In turn, `COc1ccc2cc([C@H](C)C(=O)O)ccc2c1` displayed a rescue above control of -11.2.

As for `COc1c2occc2cc2ccc(=O)oc12`, the rescue above control stood at 6.17.

On to `CN/C(=C\[N+](=O)[O-])NCCSCc1ccc(CN(C)C)o1`, for which the rescue above control was -10.5.

`CNCCCN1c2ccccc2CCc2ccccc21` came in with a rescue above control of -15.4.

On to `CN1C(=O)CC[C@H]1c1cccnc1`, for which the rescue above control was -5.98.

Compound `CCCC(=O)Nc1ccc(OCC(O)CNC(C)C)c(C(C)=O)c1` (stereo not given) returned a rescue above control of -8.24.

In the case of `CC(C)OC(=O)C(C)(C)Oc1ccc(C(=O)c2ccc(Cl)cc2)cc1`, the rescue above control came to 27.1.

Regarding `CC(C(=O)O)c1cccc(C(=O)c2ccccc2)c1` (stereo not given), the rescue above control was 17.1.

`COC(=O)C1=C(C)NC(C)=C(C(=O)OC)C1c1ccccc1[N+](=O)[O-]` yielded a rescue above control of 8.1.
